# Reference: PubChem BioAssay (NCI)
# “And” between values parts separate entries of the source, which are not always exact repeats. Equal values may be shown once. This is part of a sample that, as a whole, favours compounds with a hit. Of some 83,000 tested, about 20% had one in any assay.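 Interpretation: 100, growth as untreated; towards 0, rising growth inhibition; 0, no net growth; 0 to -100, cell death. Compounds scoring below 10 were considered active.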 The source made the active and inactive calls.
# Tested on: OVCAR-4 ovarian
# Assay: NCI-60 one-dose screen, 48 h (100 = growth as untreated, 0 = no growth, -100 = all killed)
# Details: 10 µM
# Experimental: Growth inhibition of the OVCAR-4 human tumor cell line is measured as a screen for anti-cancer activity. Cells are grown in 96 well plates and exposed to the test compound for 48 hours. Compounds are tested at a single concentration, which is 10^-5 M for most compounds. The reported endpoint is percent growth (GI% or GIPRCNT), where numbers from 0 - 100% represent growth inhibition, and numbers from -100% - 0 represent cell death. For example, a value of 40 represents 60% growth inhibition. A value of 0 means no net growth occurred over the course of the experiment. A value of -40 indicates 40% of cells at the beginning of the experiment died by the end of the experiment. A value of -100 means all cells are dead at the end of the experiment.
# NCI-60 Human Tumor Cell Lines Screen was performed using the standard one-dose NCI protocol, which is described in more detail at https://dtp.cancer.gov/discovery_development/nci-60/default.htm.
# Compounds with GIPRCNT values below 10 were considered active. Activity score was based on GIPRCNT using the following formula: […]
# Score is 0 for GIPRCNT values of 100 or above, 50 for GIPRCNT values of 0, and 100 for GIPRCNT values of -100.
row,Structure (SMILES),growth
1,CC(=O)/C=C/c1ccc(N(CCO)Cc2ccc(C(C)(C)C)cc2)cc1,65.7% (inactive)

# Same assay, conditions: 10 µM unless noted
row,Structure (SMILES),growth
1,CN(C)CCCn1c2nc(=O)[nH]c(=O)c-2nc2cc(Cl)c(Cl)cc21,81.8% (inactive)
2,Clc1ccc(CNc2ccc3nc(CCC4CCCCC4)[nH]c3c2)cc1,32.3% (inactive)
3,OB(O)c1ccsc1-c1nc2ccc3[nH]ncc3c2c2c1CCCC2,72.3% (inactive)
4,C#CCOCC1CN(C)C(=O)O1 (stereo not given),116% (inactive)
5,O=c1c2c([nH]c3ccccc13)CCCC2,100% (inactive) and 68.5% (inactive)
6,O=C1/C(=C/c2cn(-c3ccccc3)nc2-c2ccccc2)SC(=S)N1c1ccc(Cl)cc1,80.3% (inactive)
7,COC(=O)/C=C1/SC(N2N=C(c3cccs3)CC2c2ccc(F)cc2)=NC1=O (stereo not given),84.8% (inactive)
8,[2H]C([2H])([2H])Oc1cccc(/C=C/C(=O)/C=C(/C=C/c2cccc(OC([2H])([2H])[2H])c2OC([2H])([2H])[2H])OB(F)F)c1OC([2H])([2H])[2H],71.5% (inactive)
9,Nc1ncnc2c1C(c1ccc([N+](=O)[O-])cc1)c1sc3c(F)cccc3c1O2 (stereo not given),99.8% (inactive)
10,O=C(Nc1cc(C(F)(F)F)cc(C(F)(F)F)c1)c1cc(Cl)ccc1O,24.8% (inactive) and 20.3% (inactive)
11,CCOC(=O)CC1CSC(c2cccc(Cl)c2)=N1 (stereo not given),111% (inactive)
12,COc1cc(NC2CCCCC2O)c2nc(-c3ccc(Cl)cc3)ccc2c1 (stereo not given),75.6% (inactive) and 76.7% (inactive)
13,CN(Cc1ccccc1)c1nc(Cl)c(C2CC(c3ccc4c(c3)OCO4)=NN2c2cc(Cl)cc(Cl)c2)s1 (stereo not given),90.1% (inactive)
14,CCCCCCCCn1ccc2cc(NC(=O)CN3CCN(c4nc(C)cc(N5CCCCC5)n4)CC3)ccc21,82.7% (inactive)
15,COCCOc1cc2ncnc(N3CCN(S(=O)(=O)c4ccccc4Cl)CC3)c2cc1OCCOC,102% (inactive)
16,O=S(=O)(Nc1cc(Sc2cccc3cccnc23)c(O)c2ccccc12)c1ccc(F)cc1,-99% (active)
17,Cc1ccc(-c2nc3nc(-c4ccccc4)nc(N4CCCNCC4)c3o2)cc1,-52.3% (active)
18,COc1ccc(/C=N/C2=C(C#N)C(c3ccccc3)c3c(ccc4ccccc34)O2)cc1 (stereo not given),52.3% (inactive)
19,O=C(NCCCN1CCCCC1)c1ccc(-c2nc3ccc4[nH]ncc4c3c3c2CCCC3)cc1,54.3% (inactive)

row,Structure (SMILES),growth
1,Cc1nc2sc(C(=O)Nc3cccc4ncccc34)c(N)c2cc1C(C)O (stereo not given),91.3% (inactive)
2,CN1C(=O)N(C)C2(c3ccccc3)N(CC(=O)Nc3ccccc3O)C(=O)NC12c1ccccc1 (stereo not given),99.3% (inactive)
3,O=C(O)C1C2CCC1C(O)C2 (stereo not given),106% (inactive) and 108% (inactive)
4,Cc1ccccc1SSc1ccccc1C,94.5% (inactive)
5,O=C1/C(=C/c2ccccc2[N+](=O)[O-])Cc2ccccc21,-36.5% (active) and -39.5% (active)
6,Cc1ccc2[nH]c(=S)[nH]c(=O)c2c1,102% (inactive)
7,NS(=O)(=O)OCC1OC(n2cnc3cncnc32)C(O)C1O (stereo not given),14.6% [0.1 µM] (inactive) and 11.4% [0.1 µM] (inactive)
8,Nc1nc(CSc2n[nH]c(N)n2)nc(Nc2ccccc2)n1,93.4% (inactive)
9,Cc1c(CC(=O)OCCO)cc(-c2ccc(Cl)cc2)n1-c1ccccc1,68.9% (inactive)
10,CN1CCN(C(=O)OCc2nc3c(N4CCOCC4)nc(Cl)nc3n2C)CC1,-39.5% (active)
11,O=C(N/N=C/c1ccc(O)cc1O)c1cccc(Nc2ccnc(C(F)(F)F)c2)c1,39.9% (inactive)
12,Cc1ccc(NC(=O)c2ccc(CN3CCN(C)CC3)cc2)cc1Nc1nccc(-c2cccnc2)n1,100% (inactive) and 93.1% (inactive)
13,O=C1C(=C(O)c2ccccc2)C(=O)c2ccccc21,101% (inactive)
14,COc1ccc2c(c1)CC[C@@H]1[C@@H]2CC[C@]2(C)C3C(=CCC4C(=O)N(c5ccccc5)C(=O)C43)C[C@@H]12 (stereo not given in full),78.8% (inactive)
15,COc1ccc2c(c1)c(C(=O)c1nc(-c3cn(C)c4ccccc34)no1)cn2C,95.8% (inactive)
16,COc1ccc(CN2CCc3c(Cl)nc(N)nc3C2=O)c(OC)c1,15.2% [100 µM] (inactive)
17,CCN1C(=O)N(c2ccccc2)C2NC(=S)N(/N=C/C=C/c3ccccc3)C21 (stereo not given),34.3% (inactive)
18,OCCN1CCN(c2cc(-c3cccc(OC(F)(F)F)c3)nc3ccc(N4CCCC4)cc23)CC1,54.9% (inactive)
19,COc1ccc(/C=C2/C(=O)N=C3N2NC(c2ccccc2)=CN3c2ccccc2)cc1,102% (inactive)

# Same assay, conditions: 100 µM
row,Structure (SMILES),growth
1,CC(=O)/C=C/c1ccc(N(CCO)Cc2ccc(C(C)(C)C)cc2)cc1,-89.2% (active)
